Assay results reported in PubChem BioAssay (EPA / NIEHS).
Results filed as inconclusive are left out. The source made the active and inactive calls. The calls were made as follows, unless noted: active = hit-call score of the fitted dose curve at least 0.9, where 1 is the maximum; inactive = score below 0.9.

Columns and labels:
[1] = ATG_M_06_TRANS: Attagene TRANS-FACTORIAL HepG2 Assay for M06 Transcription Factor (Internal Marker) (AID 2282983; active = hit-call score of the fitted dose curve at least 0.9, where 1 is the maximum;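 as to AC50: potency for rise in reporter mRNA above DMSO baseline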); details: HepG2 Attagene TRANS M06 internal marker reporter
Procedure, shortened: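 Internal-marker background readout from a multiplexed TRANS reporter system in HepG2; 24 h dosing; mRNA induction quantified by RT-PCR plus capillary electrophoresis fluorescence; DMSO as negative control and baseline.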

[2] = target: Transcriptional activator Myb (Homo sapiens) (UniProt P10242); test: ATG_Myb_CIS: Attagene CIS-FACTORIAL HepG2 Assay for human Myeloblastosis (Myb) Proto-Oncogene Transcription Factor (AID 2282986); details: HepG2 Attagene CIS-FACTORIAL Myb reporter transcription; actives raise or lower the signal
Procedure, shortened: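 Using HepG2 liver cells bearing transiently transfected cis-promoter reporter constructs, the assay measures induction or loss of reporter mRNA after 24 hours of dosing. Detection used fluorescently labeled RT-PCR products separated by capillary electrophoresis.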

[3] = target: Nuclear respiratory factor 1 (Homo sapiens) (UniProt Q16656); test: ATG_NRF1_CIS: Attagene CIS-FACTORIAL HepG2 Assay for human Nuclear Respiratory Factor 1 (NRF1) Orphan Gene (AID 2282987); details: HepG2 NRF1 cis-element reporter, Attagene multiplex; actives raise or lower the signal
Procedure, shortened: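 Reporter mRNA induction or loss in HepG2 cells after 24 h dosing; cis-regulated reporter constructs report endogenous transcription-factor activity. Quantified by RT-PCR/capillary electrophoresis fluorescence, DMSO-referenced.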

[4] = ATG_NFI_CIS: Attagene CIS-FACTORIAL HepG2 Assay for human Nuclear Factor I (NFI) (AID 2282989); details: HepG2 cis-regulatory reporter, NFI response element transcription; actives raise or lower the signal
Procedure, shortened: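 HepG2, transient MRTU, 24 h exposure; RNA→cDNA→PCR→FAM label→HpaI→CE fluorescence. Bidirectional fit, DMSO = baseline.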

[5] = target: Myc proto-oncogene protein (Homo sapiens) (UniProt P01106); test: ATG_Myc_CIS: Attagene CIS-FACTORIAL HepG2 Assay for human Myelocytomatosis (Myc) Proto-Oncogene Transcription Factor (AID 2282990); details: HepG2, Attagene cis-reporter transcription factor activity; actives raise or lower the signal
Procedure, shortened: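 Transiently transfected HepG2 cells bearing cis-promoter reporter units for endogenous transcription factors; 24 h exposure. Reporter mRNA measured by RT-PCR, 6-FAM primer extension, HpaI cut and capillary electrophoresis; bidirectional fit relative to DMSO.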

[6] = ATG_NRF2_ARE_CIS: Attagene CIS-FACTORIAL HepG2 Assay for human Nuclear Factor Erythroid 2 Related Factor 2 (NFR2) response to Antioxidant Response Elements (ARE) (AID 2282992); details: HepG2 Attagene ARE/NRF2 reporter, transcription factor activity; actives raise or lower the signal;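 as to AC50: reporter mRNA level measured by RT-PCR and capillary electrophoresis fluorescence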
Procedure, shortened: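 HepG2 cells transiently transfected with multiplexed cis-element reporter constructs, 24 h after chemical dosing; reporter mRNA quantified by RT-PCR, fluorescent primer extension, HpaI digestion and capillary electrophoresis. Bidirectional fit relative to DMSO.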

[7] = ATG_Oct_MLP_CIS: Attagene CIS-FACTORIAL HepG2 Assay for human Octamer-Binding Transcription Factor (Oct) (AID 2282993); details: HepG2 Attagene cis-factorial Oct reporter, mRNA; actives raise or lower the signal
Procedure, shortened: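 Multiplexed cis-reporter assay in human liver HepG2 cells, 24 h incubation. Reporter RNA amplified and labelled, then resolved by capillary electrophoresis; DMSO serves as negative control and baseline.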

[8] = ATG_NF_kB_CIS: Attagene CIS-FACTORIAL HepG2 Assay for human Nuclear Factor Kappa B (NF-kB) (AID 2282991); details: HepG2 Attagene cis-factorial NF-kB reporter mRNA; actives raise or lower the signal
Procedure, shortened: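 DMSO served as negative control and baseline for bidirectional curve fitting. Transiently transfected HepG2 cells were dosed for 24 h, then reporter transcripts were measured by RT-PCR with capillary electrophoresis detection.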

[9] = target: Nuclear receptor subfamily 4 group A member 2 (Homo sapiens) (UniProt P43354); test: ATG_NURR1_TRANS: Attagene TRANS-FACTORIAL HepG2 Assay for human Nuclear Receptor Related Protein 1 (NURR1) (AID 2282985; active = hit-call score of the fitted dose curve at least 0.9, where 1 is the maximum); details: HepG2 Attagene TRANS reporter, mRNA readout
Procedure, shortened: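 HepG2 / transient MRTU transfection / 24 h compound exposure / RT-PCR + CE fluorescence of reporter mRNA / gain-of-signal vs DMSO.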

[10] = ATG_M_32_TRANS: Attagene TRANS-FACTORIAL HepG2 Assay for M32 Transcription Factor (Internal Marker) (AID 2282984; active = hit-call score of the fitted dose curve at least 0.9, where 1 is the maximum;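 also: transcript level of a background control reporter unit measured by RT-PCR and capillary electrophoresis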); details: HepG2 Attagene TRANS M32 internal marker reporter
Procedure, shortened: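 Capillary electrophoresis of 6-FAM-labelled reporter fragments gives the signal; data fitted for gain over DMSO negative control. Source: HepG2 cells bearing transient multiple reporter transcription units, 24 h exposure.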

Measured: AC50

Sequence of Nuclear receptor subfamily 4 group A member 2 (Homo sapiens) (P43354 whole entry, looked up): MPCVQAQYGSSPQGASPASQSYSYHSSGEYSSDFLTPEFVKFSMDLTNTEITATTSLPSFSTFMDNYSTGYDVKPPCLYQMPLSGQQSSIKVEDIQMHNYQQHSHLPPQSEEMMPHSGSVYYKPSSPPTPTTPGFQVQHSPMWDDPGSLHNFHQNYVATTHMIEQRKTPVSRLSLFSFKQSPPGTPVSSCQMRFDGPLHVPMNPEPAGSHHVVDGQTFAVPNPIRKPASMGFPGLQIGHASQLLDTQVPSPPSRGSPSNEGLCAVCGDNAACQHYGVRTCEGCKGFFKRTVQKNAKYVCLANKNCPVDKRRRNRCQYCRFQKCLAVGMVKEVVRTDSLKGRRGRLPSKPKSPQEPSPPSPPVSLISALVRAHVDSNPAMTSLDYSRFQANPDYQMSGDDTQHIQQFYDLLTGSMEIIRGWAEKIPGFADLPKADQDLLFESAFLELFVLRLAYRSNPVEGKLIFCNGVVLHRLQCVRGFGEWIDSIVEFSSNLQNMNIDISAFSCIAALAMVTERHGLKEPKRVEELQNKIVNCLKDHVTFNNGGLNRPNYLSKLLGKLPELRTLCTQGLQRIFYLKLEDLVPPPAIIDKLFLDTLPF
Sequence of Transcriptional activator Myb (Homo sapiens) (P10242 whole entry, looked up): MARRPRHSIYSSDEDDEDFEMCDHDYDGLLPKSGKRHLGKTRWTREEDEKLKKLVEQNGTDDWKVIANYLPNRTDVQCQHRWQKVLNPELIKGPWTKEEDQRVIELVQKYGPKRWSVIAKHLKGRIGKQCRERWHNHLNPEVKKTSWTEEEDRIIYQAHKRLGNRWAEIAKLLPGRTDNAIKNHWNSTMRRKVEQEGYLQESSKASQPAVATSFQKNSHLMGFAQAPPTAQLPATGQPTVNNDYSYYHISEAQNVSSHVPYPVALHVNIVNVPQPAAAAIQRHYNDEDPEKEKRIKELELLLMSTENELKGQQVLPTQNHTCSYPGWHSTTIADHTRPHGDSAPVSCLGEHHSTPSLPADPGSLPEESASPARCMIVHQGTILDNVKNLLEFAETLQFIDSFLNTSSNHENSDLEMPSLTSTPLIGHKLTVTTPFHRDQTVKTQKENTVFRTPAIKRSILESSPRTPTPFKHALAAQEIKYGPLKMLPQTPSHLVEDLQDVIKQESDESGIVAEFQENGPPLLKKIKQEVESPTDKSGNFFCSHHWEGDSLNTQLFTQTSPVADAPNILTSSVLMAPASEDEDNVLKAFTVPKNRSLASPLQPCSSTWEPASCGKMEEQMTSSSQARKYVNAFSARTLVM
Sequence of Nuclear respiratory factor 1 (Homo sapiens) (Q16656 whole entry, looked up): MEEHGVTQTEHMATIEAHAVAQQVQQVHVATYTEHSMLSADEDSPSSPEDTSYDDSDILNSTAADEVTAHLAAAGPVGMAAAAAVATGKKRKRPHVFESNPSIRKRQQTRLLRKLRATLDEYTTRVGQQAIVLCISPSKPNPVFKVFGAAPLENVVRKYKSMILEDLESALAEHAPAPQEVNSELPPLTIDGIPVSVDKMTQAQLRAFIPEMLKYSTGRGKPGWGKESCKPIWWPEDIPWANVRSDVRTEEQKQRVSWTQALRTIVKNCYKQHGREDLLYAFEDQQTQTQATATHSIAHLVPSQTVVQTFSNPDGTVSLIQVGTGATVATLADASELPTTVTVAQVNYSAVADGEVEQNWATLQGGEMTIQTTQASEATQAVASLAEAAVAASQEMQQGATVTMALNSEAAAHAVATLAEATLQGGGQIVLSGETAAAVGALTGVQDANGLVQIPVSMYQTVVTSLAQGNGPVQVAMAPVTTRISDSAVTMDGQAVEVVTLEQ
Sequence of Myc proto-oncogene protein (Homo sapiens) (P01106 whole entry, looked up): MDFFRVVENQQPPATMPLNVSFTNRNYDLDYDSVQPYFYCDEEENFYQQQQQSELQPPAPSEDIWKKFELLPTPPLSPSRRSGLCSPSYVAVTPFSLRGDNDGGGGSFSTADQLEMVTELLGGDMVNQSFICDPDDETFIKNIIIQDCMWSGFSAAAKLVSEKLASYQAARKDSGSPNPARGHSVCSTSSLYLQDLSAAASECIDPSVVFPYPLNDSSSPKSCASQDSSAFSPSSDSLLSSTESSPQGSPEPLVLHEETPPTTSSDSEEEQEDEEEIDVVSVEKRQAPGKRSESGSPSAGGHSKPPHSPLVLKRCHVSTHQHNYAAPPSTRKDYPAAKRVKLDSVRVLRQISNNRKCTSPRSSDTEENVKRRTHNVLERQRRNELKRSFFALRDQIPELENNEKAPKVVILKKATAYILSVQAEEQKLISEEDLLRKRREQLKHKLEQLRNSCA

CC1=CC(=O)CC(C)(C)C1
inactive: [1] | [2] | [3] | [4] | [5] | [6] | [7]

Cc1ccc(N)cc1O
active: [6] 22.3 µM
inactive: [1] | [2] | [3] | [4] | [5]

Cc1ccc(O)cc1
inactive: [1] | [2] | [3] | [4] | [5] | [6]

CCCCCCCCCCCCc1ccccc1
inactive: [1] | [3] | [4] | [5] | [6] | [7]

CC(=O)OC[C@H]1O[C@@](COC(C)=O)(O[C@H]2O[C@H](COC(C)=O)[C@@H](OC(C)=O)[C@H](OC(C)=O)[C@H]2OC(C)=O)[C@@H](OC(C)=O)[C@@H]1OC(C)=O
inactive: [1] | [2] | [3] | [4] | [5] | [6] | [7]

O=C(O)c1cccc(N(Cc2cccnc2)c2ccc(OC(F)F)c(OC(F)F)c2)c1
inactive: [1] | [2] | [3] | [4] | [5] | [6] | [7]

Cc1ccc(C)c(O)c1
inactive: [1] | [2] | [3] | [4] | [5] | [6]

CC(C)CCCCCCOC(=O)c1ccc(C(=O)OCCCCCCC(C)C)c(C(=O)OCCCCCCC(C)C)c1
inactive: [1] | [2] | [3] | [4] | [5] | [6]

CC[C@H]1OC(=O)[C@H](C)[C@@H](O[C@H]2C[C@@](C)(OC)[C@@H](O)[C@H](C)O2)[C@H](C)[C@@H](O[C@@H]2O[C@H](C)C[C@H](N(C)C)[C@H]2O)[C@](C)(O)C[C@@H](C)C(=O)[C@H](C)[C@@H](O)[C@]1(C)O
inactive: [1] | [3] | [4] | [5] | [6] | [7]

O=C(O)c1cccc(Oc2ccccc2)c1
inactive: [1] | [3] | [4] | [5] | [6] | [7]

CCCCCCCCCCCCCCCO
inactive: [1] | [3] | [4] | [5] | [6] | [7]

CCOCCO
inactive: [1] | [2] | [3] | [4] | [5] | [6] | [7]

Cn1c(=O)cc(Oc2ccc(F)cc2F)c2cnc(NCC(C)(C)O)nc21
inactive: [1] | [2] | [5] | [6]
active: [3] 51.6 µM | [4] 9.46 µM

NC(=O)NO
inactive: [1] | [3] | [4] | [5] | [8] | [6]

CC(C)=CCC/C(C)=C\CO
inactive: [1] | [9] | [3] | [4] | [5] | [7]
active: [6] 100 µM

CCOC(=O)c1ccc(C2CCC(NC[C@H](O)COc3ccc(O)c(NS(C)(=O)=O)c3)CC2)cc1 (stereo partly drawn)
inactive: [3] | [4] | [6]
active: [1] 62.3 µM | [2] 55.5 µM | [5] 53.8 µM

On1ccccc1=S
active: [6] 12.2 µM
inactive: [1] | [3] | [4] | [5] | [7]

CC(=O)c1ccc2c(c1)[C@H](NC(=O)c1ccc(F)cc1)[C@@H](O)C(C)(C)O2
inactive: [3] | [4] | [5] | [6]

Nc1ccc(Nc2ccccc2)cc1
active: [6] 47.1 µM
inactive: [9] | [2] | [3] | [4] | [5] | [8]

CCCN(C1CCN(C(=O)C2CCNCC2)CC1)[C@@H]1CCc2ccc(OC)cc2C1
inactive: [9] | [2] | [3] | [4]
active: [5] 175 µM | [8] 186 µM | [6] 26.2 µM | [7] 178 µM

COC(=O)c1c(Cl)c(Cl)c(C(=O)OC)c(Cl)c1Cl
inactive: [10] | [9] | [2] | [3] | [4] | [5] | [6]

C=CCCCCCCCCC(=O)O
inactive: [9] | [2] | [3] | [4] | [5] | [6] | [7]

O=C1OC(=O)C2C3C=CC(C3)C12 (stereo not drawn)
inactive: [2] | [3] | [4] | [5] | [6]

CCn1nc(Cc2ccccc2)cc1C1CCN(C[C@H]2C[C@H](N(C)[C@@H](C(=O)O)C(C)C)C[C@@H]2c2cccc(F)c2)CC1
active: [6] 51.5 µM
inactive: [2] | [3] | [4] | [5] | [7]

CCC(C)(C)C(=O)O[C@H]1C[C@@H](C)C=C2C=C[C@H](C)[C@H](CC[C@@H]3C[C@@H](O)CC(=O)O3)[C@H]21
inactive: [3] | [4] | [5] | [6] | [7]

COc1ccc(-n2nc(C(F)F)cc2-c2ccc(S(C)=O)cc2)cc1 (stereo not drawn)
inactive: [10] | [2] | [3] | [4] | [5] | [6]

CCCCCCCCO
inactive: [2] | [3] | [4] | [5] | [6] | [7]

Cc1ccc(S(=O)(=O)O)cc1C
inactive: [10] | [9] | [3] | [4] | [5] | [6] | [7]

Nc1nc2ncc(CNc3ccc(C(=O)N[C@@H](CCC(=O)O)C(=O)O)cc3)nc2c(=O)[nH]1
inactive: [2] | [3] | [4] | [5] | [6] | [7]

CCOC(=O)CC(CC(=O)OCC)(OC(C)=O)C(=O)OCC
inactive: [9] | [3] | [4] | [5]
active: [6] 61.4 µM

Cn1c(=O)c2c(ncn2C)n(C)c1=O
inactive: [9] | [3] | [4] | [5] | [6]

CCOC(=O)COc1ccc2c(c1)CC(NCC(O)c1cccc(Cl)c1)CC2 (stereo not drawn)
inactive: [9] | [2] | [3] | [4] | [5] | [6] | [7]

Fc1ccccc1[C@@H](F)COC1CCC(Nc2ncnc3[nH]ncc23)CC1 (stereo partly drawn)
active: [3] 9.56 µM | [5] 25.4 µM | [6] 6.77 µM
inactive: [9] | [4] | [7]

CC/C(=C\C(=N/O)C(N)=O)C(C)[N+](=O)[O-] (stereo not drawn)
inactive: [2] | [3] | [4] | [5] | [7]
active: [6] 38.7 µM

CCOCCOCCOCCO
inactive: [9] | [3] | [4] | [5] | [6] | [7]

Cc1c(-c2cccnc2)c2ccccc2n1CCCCC(=O)O
inactive: [2] | [3] | [4] | [5] | [6]

COc1ccc(/C=C/S(=O)(=O)NC(=O)c2ccc(C)cc2Cl)cc1
inactive: [10] | [2] | [3] | [4] | [5] | [6] | [7]

O=C(NS(=O)(=O)/C=C/c1ccccc1)c1ccc(F)cc1Cl
inactive: [9] | [3] | [4] | [5] | [8] | [6]

CC(O)CN(CCN(CC(C)O)CC(C)O)CC(C)O (stereo not drawn)
inactive: [9] | [3] | [4] | [5] | [6]

CC(C)CCCCCCCOC(=O)CCCCC(=O)OCCCCCCCC(C)C
inactive: [2] | [3] | [4] | [5] | [8] | [6] | [7]

CC(C)CC(C)(O)C#CC(C)(O)CC(C)C (stereo not drawn)
inactive: [3] | [4] | [5] | [8] | [6] | [7]

CCCC(=O)OCC
inactive: [9] | [3] | [4] | [5] | [6]

CCCCC(CC)COC(=O)CCCCCCCCC(=O)OCC(CC)CCCC (stereo not drawn)
inactive: [10] | [9] | [3] | [4] | [5] | [6] | [7]

O=C(O)c1cc(N=Nc2ccc(S(=O)(=O)Nc3ccccn3)cc2)ccc1O
inactive: [3] | [4] | [5] | [8] | [6]

CC(C)c1cccc(C(C)C)c1N1C(=O)c2ccc(O)cc2C1=O
active: [3] 152 µM | [4] 62.9 µM | [5] 164 µM | [6] 25.2 µM | [7] 76.2 µM
inactive: [10] | [9] | [2] | [8]

CC(C)(O)c1coc(S(=O)(=O)NC(=O)Nc2c3c(cc4c2CCC4)CCC3)c1
inactive: [9] | [3] | [4] | [5] | [6]

O=C(O)CCN(C1(C(=O)NO)CCCC1)S(=O)(=O)c1ccc(Oc2ccc(F)cc2)cc1
inactive: [3] | [4] | [5] | [6] | [7]
